Assay outcomes deposited in PubChem by National Center for Advancing Translational Sciences (NCATS).
Vaccinia mCherry: inhibitors of vaccinia virus infection (mCherry reporter signal); 310,000 tested, 0.63% active; Potency, µM (highest dose often 36.5 µM), without a hit: top-dose activity change, negative = inhibition, actives largely listed as inhibitors; Vaccinia virus mCherry reporter infection, fluorescence; calls by dose curve; tested in A549 cells; note: potency is the fitted concentration of half-maximal effect; nearly all actives have a fitted effect of over 35% in size
HCV inh: inhibitors of hepatitis C virus infection; Potency, µM (highest dose often 41.8 µM), for the others: at the top dose activity change, negative = inhibition, actives largely listed as inhibitors; 340,000 tested, 3.4% active; AID 651820; Huh7.5.1 HCVcc-Cre infection, luciferase reporter, 44 h; active = well fitted inhibition curve with a large enough effect; inconclusive = small, poorly fitted or top-dose-only effect, or another doubt; inactive = no such curve, though single readings can be large or run the other way; note: potency is the fitted concentration of half-maximal effect
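Compounds are dispensed onto cells plated 4 h earlier at 1,000 per well, with HCVcc-Cre virus (about 0.5 moi) added next. Following 44 h of culture, luminescent signal is measured for 15 sec after 15 min with substrate at room temperature.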
HCMV antiviral: blocks human cytomegalovirus replication; activity change, negative = inhibition, % at 57.5 µM; HFF cells, HCMV-luciferase reporter, 72 h; hits give low values; 410,000 tested, 4.5% active; in the data active = activity change below about -60%; inconclusive = no clear call, values can overlap the other calls; inactive = above about -39%
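Two compound doses tested in HFFs infected with HCMV-luciferase, MOI 1 PFU/cell, 72 h at 37C. Lysate luminescence read with OneGlo; data normalized against buffer-only and 10uM Salinomycin inhibitor controls.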
VACV Venus inh: inhibitors of vaccinia virus (Venus reporter). 330,000 tested, 0.46% active. Potency, µM (highest dose often 36.5 µM), for the others: at the top dose activity change, negative = inhibition, actives largely listed as inhibitors. Vaccinia virus Venus reporter expression, fluorescence; calls by dose curve; tested in A549 cells; note: potency is the fitted concentration of half-maximal effect; nearly all actives have a fitted effect of over 30% in size
LASV entry inh: blocks Lassa virus binding to or entry into cells | Lassa virus pseudotype entry inhibition, cell reporter | 300,000 tested, 1.2% active | Potency, µM (top dose mostly 37.9 µM), without a hit: at the highest dose activity change, negative = inhibition, most hits filed as inhibitors; calls by dose curve; tested in HEK293 cells; note: potency is the fitted concentration of half-maximal effect; nearly all actives have a fitted effect of over 50% in size
MARV entry inh: inhibitors of Marburg virus binding or cell entry; Potency, µM (doses to about 37.8 µM), inactives show at the highest dose activity change, negative = inhibition, usual class: inhibitors; 300,000 tested, 1.8% active; Marburg virus pseudotyped entry inhibition, cell reporter; calls by dose curve; tested in HEK293 cells; note: potency is the fitted concentration of half-maximal effect
* marks the source's active call; other numbers are inactive results; i = inactive; u = inconclusive; x = no result given; [ ] = another dose, or the depositor's remark. Hits are enriched below; roughly 7.8% of the tested compounds scored in any of these assays. % is set by controls: 0 for no effect and ±100 for the full control effect.

SMILES	Vaccinia mCherry	HCV inh	HCMV antiviral	VACV Venus inh	LASV entry inh	MARV entry inh
C=CCOc1c(Cl)cc(C(=S)N2CCCC2)cc1OCC	u	u	-76*	-26%	u	-8%
COc1cccc(-c2nnc3n2N=C(C(C)(C)C)CS3)c1	x	11µM*	-98*	x	-13%	-12%
O=C(NCCc1nnc2n1CCN(Cc1ccccn1)CC2)c1ccc(F)cc1	-8%	x	x	-6%	x	x
COc1ccc(N(CC(=O)NC(C)c2ccccc2)S(=O)(=O)c2ccc(C)cc2)cc1 (stereo not drawn)	u	-16%	-2	u	-20%	-19%[46.1 µM]
CC1CCCN(CCOc2ccc3ccccc3c2Br)C1 (stereo not drawn)	-23%	11µM*	-83*	-23%	u	u
CC[C@H](C)[C@H]1O[C@]2(C=C[C@@H]1C)C[C@@H]1C[C@@H](C/C=C(\C)[C@@H](O[C@H]3C[C@H](OC)[C@@H](O[C@H]4C[C@H](OC)[C@@H](O)[C@H](C)O4)[C@H](C)O3)[C@@H](C)/C=C/C=C3\CO[C@@H]4[C@H](O)C(C)=C[C@@H](C(=O)O1)[C@]34O)O2	-21%	x	x	-14%	x	x
Cc1cccc(OCCCN2CCCCCC2)c1	-19%	32µM*	28	-13%	u	u
Cc1ccc(CCNC(=O)c2c[nH]c3ccc(S(=O)(=O)Nc4cccc(C(F)(F)F)c4)cc3c2=O)cc1	-8%	x	u	-10%	-34%[46.1 µM]	x
CCNc1nc(N2CCCC2)nc(N2CCCC2)n1	-22%	11µM*	-32	-23%	-7%[46.1 µM]	u
COc1ccc(C(=O)C(Cc2ccccc2)N(C)C)cc1 (stereo not drawn)	x	-3%	-5	x	14%	2%
CC(=O)Nc1ccc(S(=O)(=O)N2CCN(CCCOc3ccccc3Cl)CC2)cc1	x	7%	-67*	x	22%	21%
Cc1ccc(CNC(=O)C2CCN(c3nc4ccc(C)cc4[nH]3)CC2)cc1	i	x	0	-6%	u	x
Cc1ccc(CNc2nc(CN3CCCCC3c3cccnc3)nc3ccccc23)o1 (stereo not drawn)	0%	x	x	-16%	x	x
Cc1c(Cl)cccc1-n1ncc(C(=O)NCCN2CCN(C)CC2)c1C1CCN(C(=O)OC(C)(C)C)CC1	6%	x	6	-7%	17%[46.1 µM]	x
COC(=O)C1=C(C)N(Cc2cccnc2)C(=O)/C1=C\c1sccc1C	u	11µM*	115	-17%	-3%[46.1 µM]	7%[46.1 µM]
Cc1ccc(Cl)cc1NC(=O)CSc1nc(C)c(C)c(C)c1C#N	-11%	x	-85*	-11%	-3%[46.1 µM]	-34%[46.1 µM]
CCOc1ccccc1NC(=O)COC(=O)c1cn(CC)c2nc(C)ccc2c1=O	-7%	x	-7	-12%	-3%[46.1 µM]	10%[46.1 µM]
CCOc1ccc(CCNC(=O)CN2CCN(Cc3ccc(Cl)cc3)C2=O)cc1OCC	-8%	x	-12	2%	1%[46.1 µM]	5µM*
CCOc1ccc(CN=C(N)N=C(N)N)cc1Cl	x	u	6	u	-19%	u
O=C(Nc1nc2ccc(Cl)cc2s1)C1CCCO1 (stereo not drawn)	x	-24%	34	-21%	u	u
COC(=O)C1=C(C)N(Cc2ccccc2)C(=NCc2ccccc2)N[C@H]1c1cccc(C(F)(F)F)c1	u	u	x	14µM*	x	x
CC(C)c1ccc(NC(=O)CSC2=Nc3ccccc3C3=NC(CC(=O)NCc4cccs4)C(=O)N23)cc1 (stereo not drawn)	-17%	x	-24	-10%	-26%[46.1 µM]	x
O=[N+]([O-])c1ccc(O)c(/C=N/n2c(-c3ccccc3)n[nH]c2=S)c1	i	19%	-7	-13%	-16%	4%
COc1cn(-c2ccccc2)nc1C(=O)Nc1ccc(C)cc1	-29%	u	37	-24%	u	u
COc1ccc(OC)c2c(C)c(C)[nH]c12	-15%	10µM*	20	-12%	x	x
CCn1cc(CNC(=O)c2ccc3nc(Cc4ccc(OC)cc4)oc3c2)cn1	-24%	10µM*	-65*	-24%	-25%[46.1 µM]	-21%[46.1 µM]
Cc1nc(N2CCOCC2)c2c(C(=O)N3CCN(c4cccc(C)c4C)CC3)c(C)oc2n1	-9%	x	-28	-15%	-8%[46.1 µM]	x
